Source: PubChem
A selection: hits, their analogues and other compounds. The true share with any hit is near 5.7%.
KB-V1 MDR tox = kills drug-selected multidrug resistant KB-V1 cells; KB-V1 MDR cells viability, CellTiter-Glo, 72 h; Potency, µM (top dose mostly 46.1 µM), actives largely listed as cytotoxic; actives 3.4% (n = 400,000); AID 1347076; further: nearly all actives have a fitted effect of over 60% in size
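KB-V1 MDR subline cells in DMEM (phenol-red free, 10% FBS) exposed to compounds in qHTS concentration series for 72 h at 37 degrees C. Viability read by CellTiter-Glo luminescence; concentration-effect curves fitted after normalization and correction.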
HT1080NT lethal = kills 2HG-producing HT-1080-NT fibrosarcoma cells; HT-1080-NT fibrosarcoma viability, CellTiter-Glo ATP luminescence, 48 h; Potency, µM (series often up to 46.1 µM), most hits filed as cytotoxic; actives 1.6% (n = 360,000);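 further: NT is the 2HG producing partner of a matched IDH1 knockdown line; nearly all actives have a fitted effect of over 55% in size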
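Viability by CellTiter-Glo luminescence after 48 h compound exposure at 37C of HT-1080-NT cells (750/well, RPMI, 5% FBS). % activity scaled between DMSO wells and medium-only wells, then curve-fitted and categorized by curve class.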
HT1080 IDH1KD tx = toxicity to HT-1080 IDH1 knockdown cells (counter line); HT-1080 IDH1 knockdown viability, ATP luminescence, 48 h; actives 2% (n = 360,000); Potency, µM (series often up to 46.1 µM), actives largely listed as cytotoxic; AID 686971
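In this qHTS, HT-1080 cells depleted of IDH1 are exposed for 48 h at 37 °C to compound titrations. Toxicity is scored from CellTiter-Glo luminescence, with DMSO as full viability and medium alone as none.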
KB-3-1 cytotox = kills parental KB-3-1 adenocarcinoma cells; actives 1.4% (n = 400,000); Potency, µM (top dose mostly 46.1 µM), usual class: cytotoxic; AID 1347075; KB-3-1 viability, CellTiter-Glo ATP luminescence, 72 h; further: nearly all actives have a fitted effect of over 60% in size
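Parental KB-3-1 adenocarcinoma cells in phenol-red-free DMEM with 10% FBS were pin-treated with compounds at several concentrations, incubated 72 h at 37 °C, and viability read by CellTiter-Glo luminescence; concentration-effect curves were fitted after normalization.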
Each line names hits and unclear results; the compound was inactive in the other large screens. The call rests on the fitted dose curve; in most records, active means well fitted curve in the direction sought with a large enough effect; inconclusive means small, poorly fitted or top-dose-only effect, or another doubt; inactive means no such curve, though single readings can be large; an effect the other way counts as inactive or inconclusive.

COc1ccc(NS(=O)(=O)c2cc(C(=O)N3CCN(C/C=C/c4ccccc4)CC3)ccc2C)cc1	KB-V1 MDR tox 5.8µM, KB-3-1 cytotox 18µM
COC(=O)C1=CN(c2ccc3c(c2)OCO3)C(N)=C(C#N)C1c1ccccc1 (configuration not stated)	KB-V1 MDR tox 2.91µM, HT1080NT lethal 18.4µM, HT1080 IDH1KD tx 11.6µM, KB-3-1 cytotox 7.31µM
CCn1c2ccccc2c2cc(NC(=O)c3cc(OC)c(OC)c(OC)c3)ccc21	KB-V1 MDR tox inconclusive, HT1080NT lethal 0.82µM, HT1080 IDH1KD tx 1.46µM, KB-3-1 cytotox 0.581µM
FC(F)(F)c1cc(Cl)c2nc(-c3ccccc3)c(Cc3ccsc3)n2c1	KB-3-1 cytotox inconclusive
COc1cccc(CNC(=O)Nc2ccc3c(c2)N(C)C(=O)c2ccccc2S3)c1	KB-3-1 cytotox inconclusive (no result: HT1080NT lethal, HT1080 IDH1KD tx)
Cc1ccc(OCC(=O)Nc2c(Cl)ccc3nsnc23)cc1C	KB-V1 MDR tox inconclusive (no result: HT1080NT lethal, HT1080 IDH1KD tx)
COC(=O)C1CCN(S(=O)(=O)c2cc3c4c(c2)CC(=O)N4CCC3)CC1	none (no result: HT1080NT lethal, HT1080 IDH1KD tx)
O=C(Cn1ncc2c3ccccc3n(Cc3ccccc3F)c2c1=O)NCCN1CCOCC1	none
CC(=O)Nc1cccc(C(=O)/C=C/c2ccc(F)cc2)c1	KB-V1 MDR tox inconclusive, HT1080 IDH1KD tx 11.6µM
CN(CCc1ccccc1)C(C(=O)Nc1ccc2c(c1)OCCO2)c1ccnc2ccccc12 (configuration not stated)	KB-V1 MDR tox 23µM, HT1080NT lethal inconclusive, HT1080 IDH1KD tx inconclusive, KB-3-1 cytotox inconclusive
C=Cc1ccc(CSc2nc(-c3ccc(C)cc3)nc3c2Cc2c(CO)cnc(C)c2O3)cc1	none (no result: HT1080NT lethal, HT1080 IDH1KD tx)
COc1cc(/C=C(\C#N)c2ccccn2)ccc1OCc1ccccc1Cl	KB-V1 MDR tox 10µM
Cc1ccc(S(=O)(=O)N2CCN(c3nc(-c4ccnnc4)nc4ccccc34)CC2)cc1	none (no result: KB-V1 MDR tox, KB-3-1 cytotox)
O=C(Cc1cccs1)N1CCN(c2nc(-c3ccc(Cl)cc3)cs2)CC1	KB-V1 MDR tox 8.2µM, HT1080 IDH1KD tx inconclusive
CCN(Cc1ccccc1)C(c1cc2cc(C)ccc2[nH]c1=O)c1nnnn1CCOC (configuration not stated)	KB-V1 MDR tox 16µM, KB-3-1 cytotox inconclusive
Cc1cccc(C)c1OCC(=O)N/N=C/c1ccc2c(c1)OCO2	KB-V1 MDR tox 5.2µM, HT1080NT lethal 15µM, HT1080 IDH1KD tx inconclusive, KB-3-1 cytotox inconclusive
CC1CCN(c2ccc(NC(=S)NC(=O)c3ccco3)cc2)CC1	none
NNc1nc2c(-c3cccc(C(F)(F)F)c3)nnn2c2ccccc12	KB-V1 MDR tox inconclusive, HT1080NT lethal 21µM, HT1080 IDH1KD tx 21µM, KB-3-1 cytotox inconclusive
CC1CCN(C(=S)Nc2ccc3nc4n(c(=O)c3c2)CCCCC4)CC1	KB-V1 MDR tox 6.5µM
Cc1ccc(Cc2c(C)nc3nc(SCC(=O)NC(C)c4ccccc4)nn3c2C)cc1 (configuration not stated)	KB-3-1 cytotox inconclusive (no result: HT1080NT lethal, HT1080 IDH1KD tx)
COc1cccc2[nH]c3c(N4CCCC(C)C4)ncnc3c12 (configuration not stated)	KB-V1 MDR tox 6.5µM
CCOc1ccc(CNC(=O)CCC(=O)N2CC3CCCN3c3ccccc32)cc1 (configuration not stated)	none (no result: HT1080NT lethal, HT1080 IDH1KD tx)
CCOC(=O)c1c(S(=O)(=O)N2CCN(c3cc(Cl)ccc3C)CC2)c(C)n(C)c1C	none (no result: HT1080NT lethal, HT1080 IDH1KD tx)
C/C(CC(=O)Nc1ccc(N(C)C)cc1)=N\NC(=O)c1ccccc1O	HT1080NT lethal 20.6µM, HT1080 IDH1KD tx inconclusive
CCOc1ccc(S(=O)(=O)c2cn(Cc3ccc(C)cc3)c3ccc(OC)cc3c2=O)cc1	KB-V1 MDR tox inconclusive (no result: HT1080NT lethal, HT1080 IDH1KD tx)
COc1ccccc1C(=O)Nc1ccc2nc(SCCOc3ccccc3C)sc2c1	none (no result: HT1080NT lethal, HT1080 IDH1KD tx)
c1coc(-c2cc(C3CCNCC3)[nH]n2)c1	none
COc1ccc(CC2C(=O)NC(C)C(=O)N(C)C3Cc4ccc(cc4)Oc4cc(ccc4O)CC(C(=O)NC(C)C(=O)NC(C)C(=O)N2C)N(C)C3=O)cc1 (configuration not stated)	HT1080NT lethal 0.33µM, HT1080 IDH1KD tx 0.16µM, KB-3-1 cytotox 0.23µM
COc1ccc(Br)cc1CNC(=O)c1cnc2sc(N3CCC(C)CC3)nn2c1=O	KB-3-1 cytotox inconclusive (no result: HT1080NT lethal, HT1080 IDH1KD tx)
CCOc1ccc2nc(NC(=O)CN3CCC(n4nnc5cc(F)ccc54)CC3)sc2c1	KB-V1 MDR tox 21µM, HT1080NT lethal inconclusive, HT1080 IDH1KD tx inconclusive, KB-3-1 cytotox inconclusive
Cc1cc(C)c(C)c(OCCCCn2cnc3ccccc3c2=O)c1	KB-V1 MDR tox 23µM, HT1080 IDH1KD tx inconclusive
CCOc1ccc(/C=N/Nc2cc(N3CCOCC3)ncn2)c(O)c1	HT1080NT lethal inconclusive, HT1080 IDH1KD tx 2.31µM, KB-3-1 cytotox inconclusive
CC(=O)c1ccc(N2CCN(C(=O)CCS(=O)(=O)c3ccc4c(c3)oc(=O)n4C)CC2)cc1	none (no result: HT1080NT lethal, HT1080 IDH1KD tx)
O=C(Nc1cccnc1)c1cc2c(ccc3ccccc32)o1	KB-V1 MDR tox 13µM, KB-3-1 cytotox inconclusive
COc1cccc(NC(=O)c2c(-c3ccc(C)cc3)nnc3ccccc23)c1	none (no result: HT1080NT lethal, HT1080 IDH1KD tx)
COc1cc(NS(=O)(=O)c2ccc(NC(=S)NC(=O)c3cccs3)cc2)nc(OC)n1	none
CCc1noc(-c2ccc(N3CCCCC3C)c([N+](=O)[O-])c2)n1 (configuration not stated)	none (no result: HT1080NT lethal, HT1080 IDH1KD tx)
Cc1cc(=O)oc2cc(O)cc(OCc3ccccc3)c12	KB-V1 MDR tox 15µM, KB-3-1 cytotox inconclusive
CCCCCCCCN1C(=O)[C@H](CC(=O)NCCCCc2ccccc2)C[C@@]2(C(=O)OC)CC(C)(C)CC=C12	KB-V1 MDR tox inconclusive, HT1080 IDH1KD tx inconclusive
COc1ccc(-n2c(-c3ccccc3)nnc2-c2ccc(Cl)cc2)cc1	none
CCCCOC(=O)c1ccc(Nc2ncnc3c2cnn3-c2cccc(C)c2)cc1	none (no result: HT1080NT lethal, HT1080 IDH1KD tx)
CC(C)c1ccc(/C=N/NC(=O)c2cc(-c3cccc([N+](=O)[O-])c3)n[nH]2)cc1	HT1080NT lethal inconclusive, HT1080 IDH1KD tx 23µM, KB-3-1 cytotox inconclusive
COc1cc([N+](=O)[O-])cc(/C=N/NC(=O)C(C)Nc2cccc3ccccc23)c1O (configuration not stated)	KB-V1 MDR tox inconclusive, HT1080NT lethal inconclusive, HT1080 IDH1KD tx 18µM, KB-3-1 cytotox inconclusive
FC(F)(F)c1cccc(-c2nnn3c2nc(NC2CCCCC2)c2ccccc23)c1	none (no result: HT1080NT lethal, HT1080 IDH1KD tx)
O=C(NCc1ccccc1)c1c(Cl)nc(Cl)c(Cl)c1Cl	HT1080NT lethal 10.3µM, HT1080 IDH1KD tx 7.31µM, KB-3-1 cytotox 16.4µM
CC1(C)C(=O)Nc2ccccc2N1C(=O)Cn1ncc(Cl)c(Cl)c1=O	KB-3-1 cytotox inconclusive
COc1ccccc1NC(=S)NC(=O)c1c(-c2ccccc2Cl)noc1C	none
O=C1c2cccc3c([N+](=O)[O-])ccc(c23)C(=O)N1c1ccccn1	KB-V1 MDR tox inconclusive, HT1080NT lethal 26µM, HT1080 IDH1KD tx inconclusive
CCCCOc1ccc(C(O)C(CN2CCCCC2)c2ccccc2)cc1 (configuration not stated)	KB-3-1 cytotox inconclusive
O=C(Nc1ccc(F)c(F)c1)c1cnn2c1NC(=C1CC1)C=C2C(F)(F)F	KB-3-1 cytotox inconclusive (no result: HT1080NT lethal, HT1080 IDH1KD tx)
Cc1nnc(SCc2nnc(-c3cccs3)o2)n1C1CCCCC1	KB-V1 MDR tox inconclusive
Cc1ccc(NC(=S)NC(=O)c2c(-c3ccccc3Cl)noc2C)cc1	KB-V1 MDR tox 21µM
CCCCC(=O)NC(=S)NNC(=O)c1ccc(OC)cc1	KB-V1 MDR tox inconclusive, HT1080NT lethal inconclusive, HT1080 IDH1KD tx inconclusive, KB-3-1 cytotox 23µM
CN(C)c1ccc(CNC(=O)C2CCN(C(=O)c3ccc(-n4ccc5ccccc54)s3)CC2)cc1	none (no result: HT1080NT lethal, HT1080 IDH1KD tx)
